HepG2 viability: counter-screen for TGF-b inhibitors: cytotoxicity in HepG2 cells; HepG2 CAGA-GFP viability, ATP luminescence, 18 h; Potency, µM (titrated, usually from 46.1 µM), hits mostly cytotoxic; 410,000 tested, 0.76% active; AID 588856
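CellTiter-Glo luminescence gave cytotoxicity after 18 hours at 37 degrees C. The cells were HepG2 CAGA-GFP in 1% FBS DMEM, stimulated with 500 pg/mL TGF-beta after compound addition. %Activity was normalised to no-cell wells (complete cell-killing) and DMSO (no toxicity), and curves were fitted and classified.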
ATXN2 expr inh: inhibitors of ATXN2 expression; HEK-293 ATXN2-luciferase reporter, luminescence, 24 h; Potency, µM (series often up to 57 µM), most hits filed as inhibitors; 360,000 tested, 0.72% active; also: nearly all actives have a fitted effect of over 55% in size
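ATXN2-luciferase reporter cells (luciferase flanked by upstream and downstream ATXN2 gene portions) were treated 24 h at 37 °C with compounds at up to 57 uM. SteadyGlo luminescence gave expression; GF-AFC fluorescence gave viability.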
D3 antag: antagonists of human D3 dopamine receptor; 360,000 tested, 2.5% active; AID 652054; D3R cells, DiscoveRx beta-arrestin luminescence, antagonist mode; hits give low values; max response, negative = inhibition, %; P35462; in the data active = max response below about -50%; inconclusive = no clear call, values can overlap the other calls
Target sequence (P35462 whole entry, looked up): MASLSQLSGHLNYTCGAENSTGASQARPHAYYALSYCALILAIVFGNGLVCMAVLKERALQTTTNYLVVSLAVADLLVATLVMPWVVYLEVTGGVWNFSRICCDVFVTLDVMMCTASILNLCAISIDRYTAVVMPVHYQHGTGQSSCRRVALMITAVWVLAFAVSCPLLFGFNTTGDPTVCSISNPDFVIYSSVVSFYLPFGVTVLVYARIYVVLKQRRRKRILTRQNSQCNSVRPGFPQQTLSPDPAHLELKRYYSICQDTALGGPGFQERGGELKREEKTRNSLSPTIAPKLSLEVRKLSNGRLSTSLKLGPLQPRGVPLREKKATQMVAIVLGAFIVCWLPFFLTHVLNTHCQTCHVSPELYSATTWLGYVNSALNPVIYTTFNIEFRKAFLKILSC
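Cells expressing the human receptor were seeded at 1500 cells/well, incubated overnight at 37 degrees C in 5% CO2, then exposed to library compounds with dopamine controls for 90 minutes at 37 degrees C before luminescent detection.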
D3 ag: activates the human D3 dopamine receptor; P35462; D3R DiscoveRx beta-arrestin cells, luminescence, 90 min; max activation, %; 410,000 tested, 0.58% active; AID 652048; in the data active = max activation above about 30%
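Agonist-mode cell screen: cells plated at 1500/well and incubated overnight at 37 °C, then exposed to library compounds for 90 min at 37 °C. Detection reagent was added for 30–60 min at room temperature, and luminescence was read.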
S2 tox: viability counter-screen for ATXN expression inhibitors. S2 cells (HEK-293 line with an ATXN2-luciferase reporter) viability, CellTiter-Fluor protease fluorescence, 24 h. Potency, µM (series often up to 56.7 µM), actives largely listed as cytotoxic. 400,000 tested, 0.49% active. AID 651635; also: nearly all actives have a fitted effect of over 40% in size
TGFb inhibitor: blocks TGF-b signaling; Potency, µM (titrated, usually from 46.1 µM), hits mostly inhibitors; HepG2 CAGA-GFP TGF-b/SMAD3 reporter, GFP fluorescence, 18 h; TGF-beta stimulated, 500 pg/mL final; 410,000 tested, 1.2% active; AID 588855; also: nearly all actives have a fitted effect of over 65% in size
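Inhibition of TGF-beta-driven CAGA-GFP reporter expression in HEPG2 cells is measured by cellular GFP fluorescence after 18 h stimulation with 500 pg/mL recombinant TGF-beta in 1% FBS medium at 37 degrees C.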
Each line names hits and unclear results; the compound was inactive in the other large screens; ! = not confirmed by another sample. Sampled rows, rich in hits. Any-hit rate of the full collection: about 4.7%. Unless noted, calls follow the shape of the dose curve; as a rule, active = well fitted curve in the direction sought with a large enough effect; inconclusive = small, poorly fitted or top-dose-only effect, or another doubt; inactive = no such curve, though single readings can be large; an effect the other way counts as inactive or inconclusive.

CSc1nnc(NC(=O)c2cc(=O)c3cc(C)cc(C)c3o2)s1	S2 tox 25µM
Nc1nc(N)c2nc(-c3cccc(O)c3)c(-c3cccc(O)c3)nc2n1	ATXN2 expr inh 24µM (no result: HepG2 viability, D3 antag, D3 ag, S2 tox, TGFb inhibitor)
Cc1ccc(OCC(=O)N/N=C/c2ccc([N+](=O)[O-])o2)cc1	HepG2 viability 10µM, ATXN2 expr inh inconclusive, S2 tox inconclusive, TGFb inhibitor 10µM
c1ccc(CN2CCC3(CCCc4ccccc43)CC2)cc1	D3 antag -105, S2 tox inconclusive
C[C@H]1NC(=O)[C@]2(C)[C@@H](c3ccccc3)[C@H]3COc4ccccc4[C@@H]3N2C1=O	none
CC(Oc1cc2oc(=O)cc(-c3ccccc3)c2cc1Cl)C(=O)NCC1CCC(C(=O)O)CC1 (configuration not stated)	none
O=C(Nc1ccc(N2CCN(c3ccc(C(F)(F)F)cn3)CC2)nc1)c1cccs1	ATXN2 expr inh inconclusive, TGFb inhibitor inconclusive
C[C@]12CC[C@H]3[C@@H](CCC4=CC(=O)CC[C@@]43C)[C@@H]1CC[C@@H]2C(=O)CO	D3 antag -88
CCn1c(=O)cc(OCC(=O)NCc2ccccc2Cl)c2ccccc21	TGFb inhibitor inconclusive (no result: D3 antag)
O=C(Cn1c(=O)nc(-c2ccccc2F)c2cc(Cl)ccc21)NCCCc1ccccc1	TGFb inhibitor inconclusive (no result: D3 antag)
N=C(N)SCc1cn(-c2ccccc2)nc1-c1ccc(Br)cc1	HepG2 viability 11µM, ATXN2 expr inh inconclusive, S2 tox inconclusive, TGFb inhibitor inconclusive
COc1cc(NC(=O)CCc2c(C)nc3c(c(C)nn3-c3ccccc3)c2C)cc(OC)c1OC	S2 tox inconclusive (no result: D3 antag)
Cc1nnc(NC(=O)CSCc2cc(=O)c3cc(Cl)ccc3[nH]2)s1	S2 tox inconclusive (no result: D3 antag)
O=C(NCc1ccccc1)c1ccc(N2CCC3(CC2)CC(c2ccc(Cl)cc2)=NO3)c([N+](=O)[O-])c1	D3 antag -63, TGFb inhibitor inconclusive
Cc1ccc(-n2c(=O)[nH]c3cc(C(=O)NC4CCN(Cc5ccccc5)CC4)ccc3c2=O)cc1	D3 antag -93
CCCNC(=O)c1ccc(N2CCC3(CC2)CC(c2ccccc2)=NO3)c([N+](=O)[O-])c1	S2 tox inconclusive
CCc1ccc(S(=O)(=O)c2cn(Cc3ccc(OC)cc3)c3cc(OC)c(OC)cc3c2=O)cc1	S2 tox inconclusive (no result: D3 antag)
O=c1c([N+](=O)[O-])c(NCCN2CCCCCC2)c2ccccc2n1-c1ccccc1	D3 antag -98, TGFb inhibitor inconclusive
COc1cc2ncnc(NCc3ccc(C)o3)c2cc1OC	none
O=c1oc2c(O)cccc2cc1-c1nc2ccccc2[nH]1	none (no result: S2 tox)
C1=C(CCNc2nnnn2-c2ccccc2)CCCC1	D3 antag -61.4
COC(=O)c1ccc(NC(=O)c2cn(-c3ccccc3)nc2-c2ccncc2)cc1	HepG2 viability 7.1µM, D3 antag -67
CN1CCN(C(c2ccccc2)c2ccccc2)CC1	D3 antag -80
CCOCCCNCc1c(Cl)cccc1Cl	D3 antag inconclusive
CN(C)CCCn1c(=O)n(CCc2ccccc2)c(=O)c2c3c(sc21)CCCCC3	none (no result: ATXN2 expr inh)
Cc1cc(C)n(CCC(=O)N/N=C/c2c(O)ccc3ccccc23)n1	S2 tox 10µM, TGFb inhibitor inconclusive (no result: ATXN2 expr inh)
C=CCc1ccc(OCC(O)CN2CCc3ccccc3C2)c(OC)c1 (configuration not stated)	D3 antag -100
CCCN1CCN(c2ncnc3sc(C(=O)Nc4ccc(C(C)C)cc4)c(C)c23)CC1	ATXN2 expr inh inconclusive, TGFb inhibitor inconclusive (no result: D3 antag, S2 tox)
N#C/C(=C(/O)CN1CCN(c2ccccc2F)CC1)c1nc(-c2ccc(Cl)cc2)cs1	ATXN2 expr inh inconclusive, TGFb inhibitor 7.94µM
Cc1ccc(SCC(=O)Nc2ccc(N3CCN(C)CC3)c(F)c2)cc1	D3 antag -53, TGFb inhibitor inconclusive
CCOC(=O)c1ccc(NC(=O)c2nc[nH]c2C(=O)NC)cc1	D3 ag 49
COCc1cc(CN2CCN(C)CC2)c(O)c2ncccc12	ATXN2 expr inh inconclusive, S2 tox inconclusive
COc1ccc(/C=C/c2cc[n+](C)c3ccccc23)cc1OC	none (no result: ATXN2 expr inh, D3 antag, D3 ag, S2 tox)

High-throughput results as filed in PubChem.
